Screening results from PubChem.
Most compounds without a hit are left out; they make up all but 11% or so of the library.
FLuc inh-1 – blocks purified firefly luciferase enzyme activity; P08659; purified P. pyralis luciferase, luminescence, biochemical; Potency, µM (series often up to 115 µM), actives largely listed as inhibitors; 76,000 tested, 2.5% active; AID 1347043; further: on the % scale 0 is the no-effect control and ±100 the full control effect; nearly all actives have a fitted effect of over 65% in size
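Biochemical qHTS: compound (6-point titration) added to 10uM D-luciferin plus 10uM ATP in Tris acetate pH 7.5 buffer with Mg, Tween-20 and BSA, then purified enzyme at 10nM; light output imaged.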
NPR1 antag – antagonists of human natriuretic peptide receptor Npr1 | P16066 | HEK293 hNpr1 GloSensor cGMP, ANP-stimulated luminescence | Potency, µM (titrated, usually from 46.3 µM), for inactives: top-dose activity change, negative = inhibition, most hits filed as inhibitors | 76,000 tested, 1.6% active; calls by dose curve; further: on the % scale 0 is the no-effect control and ±100 the full control effect; nearly all actives have a fitted effect of over 60% in size
Target sequence (P16066 whole entry, looked up): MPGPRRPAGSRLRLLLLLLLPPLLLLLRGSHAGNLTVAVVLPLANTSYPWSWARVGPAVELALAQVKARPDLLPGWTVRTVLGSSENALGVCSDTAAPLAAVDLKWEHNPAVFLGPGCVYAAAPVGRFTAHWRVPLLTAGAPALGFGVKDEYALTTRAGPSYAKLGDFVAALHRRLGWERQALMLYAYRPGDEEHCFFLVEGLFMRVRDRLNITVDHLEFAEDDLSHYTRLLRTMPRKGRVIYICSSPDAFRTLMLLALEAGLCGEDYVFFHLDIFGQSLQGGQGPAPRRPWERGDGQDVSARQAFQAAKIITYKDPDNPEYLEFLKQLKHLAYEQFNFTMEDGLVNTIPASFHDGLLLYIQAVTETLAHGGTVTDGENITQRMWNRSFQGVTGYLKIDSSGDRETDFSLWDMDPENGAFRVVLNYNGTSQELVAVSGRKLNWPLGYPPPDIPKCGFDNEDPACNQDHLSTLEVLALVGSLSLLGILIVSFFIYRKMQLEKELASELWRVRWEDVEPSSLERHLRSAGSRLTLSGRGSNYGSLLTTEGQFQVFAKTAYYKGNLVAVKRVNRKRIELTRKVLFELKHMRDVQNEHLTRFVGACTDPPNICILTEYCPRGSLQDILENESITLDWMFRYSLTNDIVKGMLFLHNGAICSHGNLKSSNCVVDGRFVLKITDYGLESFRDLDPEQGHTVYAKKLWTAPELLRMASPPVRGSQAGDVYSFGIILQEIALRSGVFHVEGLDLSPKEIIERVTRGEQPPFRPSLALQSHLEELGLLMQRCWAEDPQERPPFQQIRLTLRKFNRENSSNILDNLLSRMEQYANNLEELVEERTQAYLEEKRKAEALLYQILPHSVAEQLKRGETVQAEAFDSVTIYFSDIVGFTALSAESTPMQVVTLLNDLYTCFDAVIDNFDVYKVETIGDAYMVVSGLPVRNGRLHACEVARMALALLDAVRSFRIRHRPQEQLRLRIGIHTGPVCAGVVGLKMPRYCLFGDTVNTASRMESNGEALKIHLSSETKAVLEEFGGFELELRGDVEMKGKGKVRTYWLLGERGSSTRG
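Compound pre-incubated 30 min at room temperature on GloSensor-loaded HEK293 cells stably carrying hNpr1 and the pGS-40F cGMP biosensor. Stimulation uses hNppA at 0.1 nM final; luminescence is taken at baseline and 20 min post-agonist.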
NIH3T3 tox – kills NIH 3T3 cells; NIH 3T3 viability, CellTiter-Glo ATP luminescence, 48-72 h; Potency, µM (series often up to 96.7 µM), inactives show at the highest dose activity change, negative = cytotoxicity, hits mostly inhibitors; 94,000 tested, 4.3% active; AID 1345082; further: on the % scale 0 is the no-effect control and ±100 the full control effect; nearly all actives have a fitted effect of over 55% in size
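Mouse fibroblast NIH 3T3 cells, 400 per well, received compound via pintool and were incubated for 48 or 72 hr prior to CellTiter-Glo ATP luminescence measurement.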
HEK cytotox – HEK 293 cell cytotoxicity | 94,000 tested, 6.6% active | HEK 293 viability, ATP luminescence (CellTiter-Glo), 48-72 h | Potency, µM (doses to about 115 µM), without a hit: top-dose activity change, negative = cytotoxicity, hits mostly inhibitors; further: on the % scale 0 is the no-effect control and ±100 the full control effect; nearly all actives have a fitted effect of over 60% in size
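Pintool-delivered compounds were incubated with HEK 293 cells (250 cells/well) at 37 degree Celsius for 48 or 72 hr. ATP-dependent luminescence (CellTiter-Glo) then reported remaining viable cells.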
FLuc SDR -ATP – firefly luciferase binding stabilization, ATP absent. shares compounds with FLuc inh-1. Purified FLuc-C-HiBiT, Nano-Glo HiBiT luminescence, no ATP. Potency, µM (series often up to 32.7 µM), without a hit: at the highest dose activation (signal gain), most hits filed as activators. 1,300 tested, 7.8% active; further: nearly all actives have a fitted effect of over 55% in size
FLuc SDR ATP – binders stabilizing firefly luciferase, plus ATP. shares compounds with FLuc inh-1. purified FLuc-C-HiBiT + ATP, HiBiT complementation luminescence. Potency, µM (titrated, usually from 32.7 µM), for inactives: at the top dose activation (gain of signal), actives largely listed as activators. 1,300 tested, 8.7% active. AID 1963319;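 further: signal reports ligand binding via conformational change of the enzyme rather than luciferase catalysis; % of control where 0% means no effect; nearly all actives have a fitted effect of over 55% in size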
FLuc inh-2 – inhibitors of firefly luciferase enzymatic activity; shares compounds with FLuc inh-1; purified FLuc-C-HiBiT enzyme, luciferin luminescence; Potency, µM (top dose mostly 32.7 µM), for the others: at the top dose activity change, negative = inhibition, usual class: inhibitors; 1,300 tested, 42% active; AID 1963320; further: on the % scale 0 is the no-effect control and ±100 the full control effect; nearly all actives have a fitted effect of over 70% in size
Numbers without * were called inactive; i = inactive; ? = inconclusive; nt = not tested or not shown; [ ] = remark or other dose. Unless noted, the call rests on the fitted dose curve; in most records, active means well fitted curve in the direction sought with a large enough effect; inconclusive means small, poorly fitted or top-dose-only effect, or another doubt; inactive means no such curve, though single readings can be large; an effect the other way counts as inactive or inconclusive. Potency means the concentration at half of the fitted maximal effect.

SMILES	FLuc inh-1	NPR1 antag	NIH3T3 tox	HEK cytotox	FLuc SDR -ATP	FLuc SDR ATP	FLuc inh-2
CCc1ccccc1NC(=O)c1cc2c(=O)[nH]c(C)cn2n1	13µM*	-5%	i	-3%	17%	13%	?
CC(=O)N1CCCN(C(=O)c2ccc3nnc(C4CCOCC4)n3c2)CC1	nt	nt	-19%[138 µM]	-2%[172 µM]	nt	nt	nt
Cc1nn(-c2ccccc2)c2c1C(C)N(C1CCCN([S+](=O)([O-])c3cccs3)C1)C2=O (stereo unspecified)	nt	nt	-10%	2%	nt	nt	nt
O=C(Nc1ccccc1F)N1CC(Oc2ccc(-c3nc(-c4ccccc4)no3)cc2)C1	?	-18%	-1%	-11%	nt	nt	nt
CC1=C[C@@H](CN2CCN(c3ccccn3)CC2)[C@H](C(C)C)C[C@H]1Cc1nnc(-c2ccc(C)cc2)o1	i	-28%	?	?	nt	nt	nt
Cc1ccc(-c2cc3c(=O)n(CCNC(=O)c4ccc(F)cc4)ccn3n2)c(C)c1	?	?	-26%	?	nt	nt	nt
CCCCNC(=O)C1CCN(C(=O)c2ncn3c2COC(c2ccccc2)C3)CC1 (stereo unspecified)	7.1µM*	2%	2%	-2%	14%	?	?
Cc1ccc(C2Cn3cnc(C(=O)N4CCC(C(=O)NCc5ccco5)CC4)c3CO2)cc1 (stereo unspecified)	14µM*	-3%	i	3%	13%	?	?
COc1cccc(-c2ncc3c(n2)OCCN(Cc2ccc(F)cc2F)C3=O)c1	13µM*	?	?	?	13%[49.3 µM]	10%[49.3 µM]	?
CC(=O)NCCc1ncc(C)n1C1CCCCCC1	i	2%	?	-7%	nt	nt	nt
C[C@@H](NC(=O)N1CCOC[C@H]1c1ncc(-c2ccc(OC(F)(F)F)cc2)[nH]1)c1ccccc1	i	0%	?	?	nt	nt	nt
Cc1ccc(-n2ncc3c(N4CCC(Cc5ccccc5)CC4)ncnc32)cc1	nt	nt	nt	nt	16%	16%	-17%
Cc1cc(F)ccc1-c1[nH]nc2ncc(-c3cnn(C)c3)nc12	i	-2%[70.6 µM]	-24%[138 µM]	?	nt	nt	nt
O=C(c1ccccn1)N1CCC(Oc2ccc(-c3noc(-c4ccccc4)n3)cc2)C1 (stereo unspecified)	11µM*	-21%	?	22µM*	13%	14%	?
O=C(O)CCn1ncc2cc(OCc3ccc(-c4cccc(CO)c4)cc3)ccc21	20µM*	-5%[70.6 µM]	?	-7%[172 µM]	0%[49.3 µM]	1%[49.3 µM]	?
O=C(Nc1ccccc1)C1CCN(C(=O)c2ncn3c2COC(c2ccccc2)C3)CC1 (stereo unspecified)	2µM*	?	i	-30%	15%	1.6µM*	1.6µM*
O=C1c2cnc(-c3cccc(CO)c3)nc2OCCN1c1cccc(C(F)(F)F)c1	11µM*	?	18µM*	?	16%[49.3 µM]	14%[49.3 µM]	?
O=C(NCc1cccc(Cl)c1)c1ccc2nnc(C3CCOCC3)n2c1	nt	nt	-36%	2%	nt	nt	nt
Cc1nonc1COc1ccc(C(=O)Nc2cccc(-c3nc4ccccc4s3)c2)cc1	nt	nt	nt	nt	9%	10%	?
COc1ccc(CC(=O)Nc2ccc(-c3nc4ccccc4s3)cc2Cl)cc1	nt	nt	nt	nt	16%	13%	-11%
CC(C)c1noc(-c2cn(C3CCN(C(=O)c4ccsc4)CC3)nn2)n1	i	-14%	-24%	-14%	nt	nt	nt
CCNC(=O)c1ccc(CC2CCN(C(C)=O)CC2)cc1	i	0%	-12%	-6%	nt	nt	nt
COCCn1c(=O)c(C(=O)N2CCN(Cc3ccccc3)CC2)nc2cccnc21	nt	nt	i	-3%	nt	nt	nt
O=C(O)c1cccc(-c2noc(-c3ccc(C(F)(F)F)cc3)n2)c1	nt	nt	nt	nt	7µM*	0.0062µM*	0.0035µM*
O=C(c1ccc(Cl)nc1)N1CCN(c2ccnc3ccnn23)CC1	nt	nt	-1%	-10%	nt	nt	nt
SMILES	FLuc inh-1	NPR1 antag	NIH3T3 tox	HEK cytotox	FLuc SDR -ATP	FLuc SDR ATP	FLuc inh-2
Cc1ccccc1-c1cccc(COc2cnc3c(ccn3CC(=O)O)c2)c1	nt	nt	nt	nt	9%[49.3 µM]	6%[49.3 µM]	?
COc1cc(OC)cc(C(=O)N2CCCC(n3cc(-c4nc(-c5ccccc5)no4)nn3)C2)c1 (stereo unspecified)	i	-10%	?	?	nt	nt	nt
O=C(c1ccc(F)c(Cl)c1)N1CCC2(CC1)N=C(c1ccccc1)NO2	i	-10%	-18%	?	nt	nt	nt
COc1ccccc1CNC(=O)C1CCN(C(=O)c2ncn3c2COC(c2ccccc2)C3)CC1 (stereo unspecified)	13µM*	-3%	i	-4%	11%	?	6.2µM*
C[C@@H]1C(=O)O[C@H]2[C@H]1CC[C@@]1(C)Cc3sc(Nc4cccnc4)nc3[C@@H](C)[C@H]21	0.79µM*	16µM*	-22%[174 µM]	-5%[172 µM]	1µM*	?	0.45µM*
Oc1c(Br)cc(Br)cc1-c1nc2ccccc2s1	nt	nt	nt	nt	10%	8%	?
OC1(CN2CCCN(c3nc4ccccc4s3)CC2)CNCCOC1 (stereo unspecified)	13µM*	2%	?	?	17%	14%	-7%
Cc1ccc2nc(-c3ccc(NC(=O)c4ccc(S(C)(=O)=O)cc4)cc3)sc2c1	nt	nt	nt	nt	13%	8%	-1%
CCCn1cc(C(=O)N[C@@H]2COCC[C@H]2Oc2ccc(C#N)cc2)c(C)n1	i	0%	-16%	i	nt	nt	nt
CCOC(=O)C1CCN(Cc2ccccc2OCC(O)CN(C)C2CCCCC2)CC1 (stereo unspecified)	i	-4%	?	?	nt	nt	nt
CCc1cccc(NC(=O)Nc2cccc(-c3ccc(N4CCOCC4)nn3)c2)c1	2µM*	?	?	40µM*	?	18%	6.2µM*
COc1ccc(C(=O)Nc2cc(-c3nc4ccccc4s3)ccc2OC)cc1	nt	nt	nt	nt	13%	10%	?
CC(C)c1noc(CC2CCN(C(=O)Cc3ccc(F)cc3)CC2)n1	i	-23%	-42%	-19%	nt	nt	nt
Cc1ccc(-c2nnc(C3CN(C(=O)c4sc(C)nc4C)CC34CCOCC4)o2)cc1 (stereo unspecified)	i	-8%	-23%	-20%	12%	9%	0%
Cc1ccc2nc(-c3ccc(NC(=O)CSc4nnc(C)s4)cc3)sc2c1	nt	nt	nt	nt	16%	15%	0.62µM*
CC(C)n1cc2cc(C(=O)Nc3ccc4c(c3)OCCO4)sc2c1	14µM*	?	-15%	35µM*	23%	17%	9.9µM*
O=C(NCc1ccccc1F)C1CCc2nnc(C3CCN([S+](=O)([O-])c4ccccc4Cl)CC3)n21 (stereo unspecified)	nt	nt	-25%	-14%	nt	nt	nt
Cc1cc(C(=O)NCc2c[nH]c3ncccc23)ccc1Cl	i	4%[70.6 µM]	?	?	nt	nt	nt
